Measurements taken from PubChem BioAssay (NCATS).
Results filed as inconclusive are left out. Unmarked numbers belong to inactive results. The call rests on the fitted dose curve; in most records, active means well fitted cell-killing curve with a large enough effect; inconclusive means small, poorly fitted or top-dose-only effect; inactive means flat fitted curve, though single readings scatter.

Assay: qHTS assay to identify small molecule inhibitors of chordoma cells - UCH-2 (AID 1259356)
Conditions: UCH-2 chordoma viability, CellTiter-Glo ATP luminescence, 48 h; series mostly up to 46.1 µM; activity change, negative = inhibition: at the top concentration
Text: NIH Chemical Genomics Center [NCGC]
Chordoma is a rare and slow growing tumor that can occur anywhere along the spine, from the base of the skull to the tailbone. Current treatment options for chordoma is surgery and radiation therapy for those who are not candidates for surgery. But chordomas tend to return in the same location or surrounding areas of the original tumor after surgery and/or radiation. Chemotherapy can slow down the progression of the tumor. As chordoma is slow growing, the general cytotoxic agents that kill fast growing cells are ineffective, and some patients have been reported to respond to molecularly targeted drugs.
NCATS Pharmaceutical Collection (NPC) containing approximately 3000 clinically approved and investigational drugs were used to screen at 15 concentrations in a chordoma cell lines, UCH-2, to identify small molecule compounds that can inhibit chordoma cell growth.
NCGC Assay Protocol Summary:
Human chordoma cell line UCH-2 was dispensed at 800 per well in 4uL of culture medium into white solid bottom 1536-well plates (Corning Life Sciences, Corning, NY) using a Multidrop Combi (Thermo Scientific, Waltham, MA) dispenser. The assay plates were incubated at 37 C and 5% CO2 for an overnight, and then 23nL of compounds dissolved in DMSO and positive control were transferred using a Pintool station (Wako, San Diego, CA). Compound treatment was followed by the addition of 1uL of the combination compounds (1uM Auranofin, 500nM each of Camptothecin, Doxorubicin, Rubitecan, and Topotecan) and assay medium to each well of the assay plates using Flying Reagent Dispenser (FRD, Aurora Discovery, San Diego, CA). The assay plates were incubated at 37 C and 5% CO2 for 48hr. Then 5uL of CellTiter-Glo reagent (Promega Corporation, Madison, WI) was added to each well of the assay plates using FRD. After 30min incubation at room temperature, the luminescence signal was quantified using a ViewLux plate reader (PerkinElmer, Shelton, CT).
On the % scale 0 is the no-effect control and ±100 the full control effect.

Row | Compound | activity change, negative = inhibition
1 | CC(=O)OC[C@H]1O[C@@](COC(C)=O)(O[C@H]2O[C@H](COC(C)=O)[C@@H](OC(C)=O)[C@H](OC(C)=O)[C@H]2OC(C)=O)[C@@H](OC(C)=O)[C@@H]1OC(C)=O | 1.74%
2 | COc1ccc(C(=O)NCc2ccc(OCCN(C)C)cc2)cc1OC | -13.7%
3 | Cc1ccc(S(=O)(=O)NC(=O)NC2CCCCC2)cc1 | 4.52%
4 | CC(=O)Nc1ccc(C(=O)O)cc1 | 1.57%
5 | CC(O)CCCCn1c(=O)c2c(ncn2C)n(C)c1=O (stereo not given) | -9.7%
6 | Cc1cc(=O)[nH]c(=S)[nH]1 | -2.87%
7 | CC1CC(OC(=O)c2ccccc2O)CC(C)(C)C1 (stereo not given) | 8.01%
8 | O=C(O)c1ccccc1C(=O)Nc1ccc(S(=O)(=O)Nc2nccs2)cc1 | 10.8%
9 | CO[C@@]1(NC(=O)C(C(=O)O)c2ccc(O)cc2)C(=O)N2C(C(=O)O)=C(CSc3nnnn3C)CO[C@@H]21 (stereo not given in full) | 23.7% [at 20.6 µM]
10 | COc1ccc(Cc2cnc(N)nc2N)cc1OC | 0.351%
11 | CCOC(N)=O | 7.28%
12 | CC(C)(C)C(=O)OCOC(=O)[C@@H]1N2C(=O)[C@@H](NC(=O)[C@H](N)c3ccccc3)[C@H]2SC1(C)C | 2.59% [at 20.6 µM]
13 | CC[N+](C)(CC)CCOC(=O)C1c2ccccc2Oc2ccccc21 | -2.88%
14 | CC(=O)N[C@@H](CC(C)C)C(=O)O | 7.65%
15 | c1ccc2[nH]ccc2c1 | 2.7%
16 | COc1ccc(O)cc1 | 3.3%
17 | CC(C)CCOC(=O)c1ccc(N(C)C)cc1 | -2.25%
18 | Nc1ccc(S(=O)(=O)c2ccc(N)cc2)cc1 | -2.15%
19 | COc1ccc(C(=O)N2CCN(CC(=O)N3CCOCC3)CC2)cc1 | 3.53%
20 | CC(=O)OCC(COC(C)=O)OC(C)=O | -2.94%

Row | Compound | activity change, negative = inhibition
21 | C[n+]1ccccc1/C=N/O | 7.73% [at 20.6 µM]
22 | CCOc1cc(NC(C)=O)ccc1C(=O)OC | 1.24%
23 | CC(CN(C)C)C(C)(O)Cc1ccc(Cl)cc1 (stereo not given) | 1.36%
24 | CCCCCCCC(=O)OCC(O)CO (stereo not given) | 13.5%
25 | O=C(O)CNC(=O)c1ccccc1I | -2.3%
26 | NS(=O)(=O)c1ccc(NC(=O)CCC(=O)O)cc1 | 17.1%
27 | CC(=O)N[C@@H](Cc1ccc(O)cc1)C(=O)O | -6.15%
28 | C[C@H]1COc2c(C3(N)CC3)c(F)cc3c(=O)c(C(=O)O)cn1c23 | -0.84%
29 | CCCOC(=O)c1ccc(N)cc1 | 9.2%
30 | CC(CSC(=O)c1ccccc1)C(=O)N1C[C@@H](Sc2ccccc2)C[C@H]1C(=O)O (stereo not given in full) | 9.25%
31 | O=C1c2ccccc2S(=O)(=O)N1CCCCN1CCN(c2ncccn2)CC1 | -0.0431%
32 | CCCCCC(C)N (stereo not given) | 3.07%
33 | CN1CC(=O)NC1=N | 9.32%
34 | CC(=O)OCC(=O)[C@@]1(O)CC[C@H]2[C@@H]3CCC4=CC(=O)C=C[C@]4(C)[C@@]3(F)[C@@H](O)C[C@@]21C | 12.4% [at 20.6 µM]
35 | C=CCSCC1Nc2cc(Cl)c(S(N)(=O)=O)cc2S(=O)(=O)N1 (stereo not given) | 16.7%
36 | CC1(C)[C@@H](OC(=O)CCC(=O)O)CC[C@]2(C)[C@H]3C(=O)C=C4[C@@H]5C[C@@](C)(C(=O)O)CC[C@]5(C)CC[C@@]4(C)[C@]3(C)CC[C@@H]12 | 4.05% [at 20.6 µM]
37 | CC(=O)N[C@H]1[C@H]([C@H](O)[C@H](O)CO)OC(C(=O)O)=C[C@@H]1N=C(N)N | -2.99%
38 | Cc1c(NC(=O)c2cccnc2)c(=O)n(-c2ccccc2)n1C | 1.57% [at 20.6 µM]
39 | O=C(O)c1ccc(OCCCOc2ccc(C(=O)O)cc2)cc1 | 2.05%
40 | Cc1cc(NC(=O)C2=C(O)c3ccccc3S(=O)(=O)N2C)no1 | -20.1%
